The source of these data is PubChem BioAssay (NCATS).

The structures appear in SMILES notation. Values joined by “and” are separate entries in the source; they are usually repeats but may differ in a detail not shown here. Equal entries are not always repeated. Inconclusive results are not listed. Active and inactive are the calls of the source. Unless noted, calls follow the shape of the dose curve; as a rule, active = well fitted curve in either direction with a large enough effect (not every such curve was filed as active); inconclusive = small, poorly fitted or top-dose-only effect, or another doubt; inactive = flat fitted curve, though single readings scatter.

Test [1] is described as follows: AP1 Signaling Pathway (AID 357). Also: % is scaled to controls: 0 for no effect and ±100 for the full control effect. The note with it: ME-180 AP-1-bla reporter, EGF-induced, beta-lactamase ratio, 5 h. Summed up: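 Cells are seeded overnight, exposed to compound titrations and an EC50 level of EGF for 5 hours at 37 °C, then loaded with CCF4 dye for 2.5 hours. Beta-lactamase activity under the AP-1 element is read as a blue/green ratio.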
Test [2] concerns the target Cytochrome P450 1A2 (Homo sapiens) (UniProt P05177). The test is described as follows: p450-cyp1a2 (AID 410; calls by dose curve; also: potency is read from the fitted curve at half-maximal effect). To be noted: recombinant CYP1A2, luciferin-ME demethylation, luminescence; series mostly up to 57 µM. Put shortly: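 20nM CYP1A2, 100uM Luciferin-ME (=Km), 100mM KPO4; cpd 10 min RT; +NADPH regen, 60 min RT; stop/detect 20 min; luminescence. Normalized to furafylline 57 uM = full inhibition.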

A short description of test [3]: NFAT Signaling Pathway (AID 444).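 Also: carbachol stimulus at about its EC50 of 1 µM final; % is scaled to controls: 0 for no effect and ±100 for the full control effect.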 To be noted: Jurkat NFAT-bla M1, carbachol, beta-lactamase ratio, 5 h. Summed up: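 Read-out: CCF4 FRET ratio (460 nm/530 nm) after 1 h RT dye loading, used for %activity and AC50 from titration series. Cells: Jurkat NFAT-β-lactamase/M1 line, treated with compound plus 1 uM carbachol for 5 h, 37 °C.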
Test [4] in a line: Stat Signaling Pathway (AID 446).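 Also: ME-180 cervical cancer cells given 40 pM IL-6 alongside compound; SIE-controlled beta-lactamase reporter measured as 460/530 nm FRET emission ratio; % is scaled to controls: 0 for no effect and ±100 for the full control effect.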 The note with it: ME-180 (cervical carcinoma) SIE beta-lactamase reporter, IL-6 stimulated, 5 h. Summed up:
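Normalization used AC90 stimulation (300 pM IL-6) and AC90 inhibition (125 nM pan-JAK inhibitor at 40 pM IL-6). The underlying signal is SIE-driven beta-lactamase in ME-180 cells after 5 h IL-6 exposure with compound.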

For test [5], the target named is Mitogen-activated protein kinase 10 (Mus musculus) (UniProt Q61831). The test is described as follows: JNK3 AlphaScreen Assay (AID 530).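 Also: kinase came from lysate of stimulated human HepG2 cells; signal reports phosphorylation of biotinylated GST-cJun 1-79 at Ser73 with 10 µM ATP; % is scaled to controls: 0 for no effect and ±100 for the full control effect.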 To be noted: JNK3 lysate, c-Jun phosphorylation; series mostly up to 57.1 µM. Put shortly: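 Kinase buffer: 20 mM Tris-HCl pH 7.6, 10 mM MgCl2, 1 mM DTT, 0.1 mM Na3VO4, 0.01% Tween-20; ATP 10 uM. Substrate biotin-GST-cJun(1-79), enzyme from activated HepG2 lysates. Detection by Ser73 phospho-antibody AlphaScreen.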
(In general: Alpha assays give light when donor and acceptor beads are brought close together.)

In test [6] the target is 3',5'-cyclic-AMP phosphodiesterase 4B (Homo sapiens) (UniProt Q07343). In words: qHTS Assay for Inhibitors of PDE-IV (AID 607; active = well fitted activation curve with a large enough effect in the main read-out, with a control signal flat, not every such curve was filed as active; also: % of control where 0% means no effect). The note with it: HEK293 ACTOne CNG channel cells, membrane potential fluorescence; series mostly up to 22.9 µM. Summed up: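 HEK293 ACTOne cells with CNG channel (1000/well), endogenous PDE4; membrane potential dye, compounds up to 22.9 uM final. Fluorescence Ex 535/Em 590; RO 20-1724 (100 uM final) as reference.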
Sequence of 3',5'-cyclic-AMP phosphodiesterase 4B (Homo sapiens) (Q07343 whole entry, looked up): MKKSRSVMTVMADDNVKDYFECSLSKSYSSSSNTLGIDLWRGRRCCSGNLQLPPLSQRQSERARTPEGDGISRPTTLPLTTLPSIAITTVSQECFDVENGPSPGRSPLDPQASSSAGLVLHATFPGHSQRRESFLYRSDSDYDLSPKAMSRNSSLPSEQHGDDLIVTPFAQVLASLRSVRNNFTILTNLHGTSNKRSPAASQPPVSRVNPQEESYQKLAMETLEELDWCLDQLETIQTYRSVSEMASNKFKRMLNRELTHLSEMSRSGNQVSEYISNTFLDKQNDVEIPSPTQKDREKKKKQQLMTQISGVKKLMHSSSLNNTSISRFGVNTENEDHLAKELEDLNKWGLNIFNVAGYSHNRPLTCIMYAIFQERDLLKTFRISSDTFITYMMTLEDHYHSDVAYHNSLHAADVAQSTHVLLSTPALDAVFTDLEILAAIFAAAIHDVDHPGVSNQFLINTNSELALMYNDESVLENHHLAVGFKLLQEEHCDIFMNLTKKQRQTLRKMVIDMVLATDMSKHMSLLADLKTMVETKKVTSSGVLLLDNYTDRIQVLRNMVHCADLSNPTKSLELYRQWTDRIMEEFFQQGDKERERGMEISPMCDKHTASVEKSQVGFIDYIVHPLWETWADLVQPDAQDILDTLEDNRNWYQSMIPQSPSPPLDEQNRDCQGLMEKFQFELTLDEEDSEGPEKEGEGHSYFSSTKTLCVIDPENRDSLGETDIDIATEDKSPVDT
Background: In qHTS, concentration-response curves come from the screen itself.

The nature of test [7]: qHTS Assay for Lipid Storage Modulators (AID 1519; calls by dose curve). To be noted: Drosophila S3 cells, BODIPY lipid droplet/cell ratio, laser cytometry, cells loaded with oleic acid; for activity change, negative = inhibition: at 25.7 µM (top of the series). Summed up: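 Cells seeded at 5,000 per well were treated with compounds over a concentration series and loaded with oleic acid (400 uM, as added). Lipid droplet fluorescence (488 nm excitation, 500-530 nm channel) was read by laser-scanning cytometry and normalized to 20 uM Triacsin C.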

Test [8] addresses Ubiquitin carboxyl-terminal hydrolase 1 (Homo sapiens) (UniProt O94782). In words: Inhibitors of USP1/UAF1: Pilot qHTS (AID 504865; active = well fitted curve in the direction sought with a large enough effect; an effect the other way counts as inactive or inconclusive;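 also: rhodamine fluorescence freed from ubiquitin-rhodamine substrate followed over time; top concentration of the series differs between compounds; % is scaled to controls: 0 for no effect and ±100 for the full control effect; nearly all actives have a fitted effect of over 35% in size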). To be noted: purified USP1/UAF1, Ub-rhodamine cleavage fluorescence; series mostly up to 54.9 µM. Summed up: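 Enzyme-free wells gave the negative control, while test wells held 1nM USP1/UAF1 preincubated with compound for 15 min at room temperature. Ub-Rho at 150nM final started the reaction, and fluorescence at 480/540 nm was recorded kinetically.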

In test [9] the target is Glucocorticoid receptor (Homo sapiens) (UniProt P04150). In words: GR-GFP Redistribution (AID 450;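 active = compounds whose dose series gives a full or clear partial fitted curve of increased nuclear translocation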; also: potency is read from the fitted curve at half-maximal effect). To be noted: U2OS GR-GFP nuclear translocation, laser cytometry, 2 h.
Sequence of Glucocorticoid receptor (Homo sapiens) (P04150 whole entry, looked up): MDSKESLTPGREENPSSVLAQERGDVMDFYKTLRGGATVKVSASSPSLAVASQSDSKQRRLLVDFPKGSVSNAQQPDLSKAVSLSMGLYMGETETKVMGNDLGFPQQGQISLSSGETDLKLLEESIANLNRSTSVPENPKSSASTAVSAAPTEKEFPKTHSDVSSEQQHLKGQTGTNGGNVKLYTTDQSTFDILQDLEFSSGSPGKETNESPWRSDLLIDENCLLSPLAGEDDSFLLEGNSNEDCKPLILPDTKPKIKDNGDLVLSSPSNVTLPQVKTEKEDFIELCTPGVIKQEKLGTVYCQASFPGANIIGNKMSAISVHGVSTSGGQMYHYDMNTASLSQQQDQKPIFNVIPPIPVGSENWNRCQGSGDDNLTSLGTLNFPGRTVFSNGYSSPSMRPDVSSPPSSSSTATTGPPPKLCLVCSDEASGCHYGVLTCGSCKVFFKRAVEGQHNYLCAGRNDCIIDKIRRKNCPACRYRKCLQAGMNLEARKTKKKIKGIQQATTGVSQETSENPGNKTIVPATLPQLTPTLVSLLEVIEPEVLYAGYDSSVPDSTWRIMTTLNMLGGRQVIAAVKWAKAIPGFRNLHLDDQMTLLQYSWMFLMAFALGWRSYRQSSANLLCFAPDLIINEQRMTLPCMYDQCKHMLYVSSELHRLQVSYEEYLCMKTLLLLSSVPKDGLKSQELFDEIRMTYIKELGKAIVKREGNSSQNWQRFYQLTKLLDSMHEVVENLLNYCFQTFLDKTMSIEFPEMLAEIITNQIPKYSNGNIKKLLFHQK
Test [10] has the same target. In words: GR-EFC Redistribution (AID 451; calls by dose curve; also: potency is read from the fitted curve at half-maximal effect). The note with it: CHO-K1 GR-EFC translocation, beta-gal luminescence, 2 h. Summed up:
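Translocation of GR-ED fusion to nuclear EA restores b-gal, read by luminescence after 1 h room-temperature detection. Engineered CHO-K1 biosensor cells, 1,000/well, exposed 2 h at 37 C to titrations up to 46 uM final.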

Test [11] has as its target ATP-dependent 6-phosphofructokinase (Trypanosoma brucei brucei) (UniProt O15648). The test is described as follows: qHTS Assay to Find Inhibitors of T. brucei phosphofructokinase: hit validation (AID 492961; active = well fitted curve in the direction sought with a large enough effect; an effect the other way counts as inactive or inconclusive). The note with it: T. brucei PFK, ADP-Glo luminescence; series mostly up to 24.3 µM. Put shortly: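 Measures ADP output of PFK (1.25 nM) at 0.1 mM ATP, 0.5 mM F6P, pH 8.0 TEA buffer with 5 mM MgCl2. No-enzyme wells define full inhibition; uninhibited enzyme wells define zero.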

Test [12] addresses Luciferin 4-monooxygenase (Photinus pyralis) (UniProt P08659). The test is described as follows: Biochemical firefly luciferase enzyme assay for NPC (AID 624030; active = well fitted curve in the direction sought with a large enough effect; an effect the other way counts as inactive or inconclusive;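 also: purified P. pyralis luciferase at 10 nM with luciferin and ATP substrate; 0% = DMSO and -100% = full luciferase inhibition by PTC124 control; nearly all actives have a fitted effect of over 70% in size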). To be noted: purified P. pyralis luciferase, luminescence, 5 min; series mostly up to 58.6 µM. Summed up: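 Direct inhibition of firefly luciferase enzyme (10 nM final, 50 mM Tris Acetate) assessed by luminescence within 5 minutes. Percent activity scaled between DMSO and PTC124 positive control, with concentration-effect curves classified by fit quality and response.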

The nature of test [13]: qHTS profiling for inhibitors of Plasmodium falciparum proliferation (AID 504749; active = well fitted curve in the direction sought with a large enough effect; an effect the other way counts as inactive or inconclusive;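 also: 0% = DMSO vehicle and full inhibition = artemisinin control; nearly all actives have a fitted effect of over 60% in size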). The note with it: P. falciparum in erythrocytes, SYBR Green DNA, 72 h, at 12.8 µM (top of the series). Summed up:
(§1)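 In a 72 h erythrocytic culture (37 C, humidified, 5% CO2) at 2.5% hematocrit and 0.3% starting parasitemia, compounds were tested; SYBR Green I in detergent lysis buffer stained parasite DNA overnight.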

Test [14] has as its system AS120. Described as above. The note with it: P. falciparum in erythrocytes, SYBR Green DNA, 72 h; series mostly up to 28.7 µM. Summed up: as §1
The subject of test [15] is CP201. Described as above. To be noted: P. falciparum in erythrocytes, SYBR Green DNA, 72 h; series mostly up to 12.8 µM. Put shortly: as §1
The subject of test [16] is CP238. The description is as above. The note with it: P. falciparum in erythrocytes, SYBR Green DNA, 72 h; series mostly up to 12.8 µM. Put shortly:
as §1

Test [17] has as its system CP262. Described as above. The note with it: P. falciparum in erythrocytes, SYBR Green DNA, 72 h; series mostly up to 12.8 µM. Summed up: as §1
The test system of test [18] is CP265. The description is as above. The note with it: P. falciparum in erythrocytes, SYBR Green DNA, 72 h; series mostly up to 12.8 µM. Put shortly:
as §1

Test [19] relates to FAB9. Described as above. The note with it: P. falciparum in erythrocytes, SYBR Green DNA, 72 h; series mostly up to 12.8 µM. Put shortly:
as §1

Test [20] has as its system JCK. The test is described as above. To be noted: P. falciparum in erythrocytes, SYBR Green DNA, 72 h; series mostly up to 12.8 µM. Put shortly: as §1
Where [21] appears, read: measured here: cell count channel max response.
Where [22] appears, read: measured here: lipid channel max response.

Sequence of Ubiquitin carboxyl-terminal hydrolase 1 (Homo sapiens) (O94782 whole entry, looked up): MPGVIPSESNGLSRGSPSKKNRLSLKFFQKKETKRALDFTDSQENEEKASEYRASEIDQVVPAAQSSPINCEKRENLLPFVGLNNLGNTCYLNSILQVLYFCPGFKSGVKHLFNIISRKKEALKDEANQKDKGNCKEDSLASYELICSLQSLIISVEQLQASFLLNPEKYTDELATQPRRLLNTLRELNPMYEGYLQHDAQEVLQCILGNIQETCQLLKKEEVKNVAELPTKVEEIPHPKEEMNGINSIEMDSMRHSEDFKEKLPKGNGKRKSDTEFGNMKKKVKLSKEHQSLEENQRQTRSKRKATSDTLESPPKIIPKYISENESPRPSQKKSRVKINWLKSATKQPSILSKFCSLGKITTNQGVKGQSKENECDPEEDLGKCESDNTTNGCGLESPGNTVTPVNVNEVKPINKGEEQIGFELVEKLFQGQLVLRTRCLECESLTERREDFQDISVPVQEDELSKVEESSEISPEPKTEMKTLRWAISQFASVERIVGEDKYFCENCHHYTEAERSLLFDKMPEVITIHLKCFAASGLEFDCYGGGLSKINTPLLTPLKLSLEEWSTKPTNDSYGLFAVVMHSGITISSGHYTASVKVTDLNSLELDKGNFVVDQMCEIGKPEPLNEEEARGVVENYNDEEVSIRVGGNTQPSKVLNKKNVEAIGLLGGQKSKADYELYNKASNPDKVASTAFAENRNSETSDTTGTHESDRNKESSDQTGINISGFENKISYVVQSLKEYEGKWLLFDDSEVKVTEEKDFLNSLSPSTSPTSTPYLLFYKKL
Sequence of Cytochrome P450 1A2 (Homo sapiens) (P05177 whole entry, looked up): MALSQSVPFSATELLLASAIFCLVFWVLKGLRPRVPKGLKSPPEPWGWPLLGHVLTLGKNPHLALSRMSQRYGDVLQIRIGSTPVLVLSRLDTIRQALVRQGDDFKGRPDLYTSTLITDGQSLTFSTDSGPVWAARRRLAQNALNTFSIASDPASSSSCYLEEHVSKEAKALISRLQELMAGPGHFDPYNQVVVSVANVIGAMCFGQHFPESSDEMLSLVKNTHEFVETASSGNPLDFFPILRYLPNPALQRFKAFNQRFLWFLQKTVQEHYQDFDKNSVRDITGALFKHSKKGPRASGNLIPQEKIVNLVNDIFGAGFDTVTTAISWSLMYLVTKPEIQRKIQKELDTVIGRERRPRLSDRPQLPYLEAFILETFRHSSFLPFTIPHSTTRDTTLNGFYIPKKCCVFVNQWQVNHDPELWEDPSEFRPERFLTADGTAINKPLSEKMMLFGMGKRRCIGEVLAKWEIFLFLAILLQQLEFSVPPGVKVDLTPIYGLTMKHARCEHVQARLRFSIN
Sequence of ATP-dependent 6-phosphofructokinase (Trypanosoma brucei brucei) (O15648 whole entry, looked up): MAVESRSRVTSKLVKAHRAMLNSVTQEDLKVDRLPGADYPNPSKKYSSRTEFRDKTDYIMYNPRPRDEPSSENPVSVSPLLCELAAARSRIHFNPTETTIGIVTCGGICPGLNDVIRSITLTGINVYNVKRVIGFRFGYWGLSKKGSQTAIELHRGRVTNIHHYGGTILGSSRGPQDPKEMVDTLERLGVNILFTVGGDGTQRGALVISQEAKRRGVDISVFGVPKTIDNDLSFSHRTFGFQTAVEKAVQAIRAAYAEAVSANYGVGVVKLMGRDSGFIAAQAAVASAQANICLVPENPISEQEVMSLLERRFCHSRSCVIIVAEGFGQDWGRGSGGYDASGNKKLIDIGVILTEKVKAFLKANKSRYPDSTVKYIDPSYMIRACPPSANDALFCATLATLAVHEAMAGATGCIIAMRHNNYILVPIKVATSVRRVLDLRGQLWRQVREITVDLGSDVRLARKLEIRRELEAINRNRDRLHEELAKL
Sequence of Luciferin 4-monooxygenase (Photinus pyralis) (P08659 whole entry, looked up): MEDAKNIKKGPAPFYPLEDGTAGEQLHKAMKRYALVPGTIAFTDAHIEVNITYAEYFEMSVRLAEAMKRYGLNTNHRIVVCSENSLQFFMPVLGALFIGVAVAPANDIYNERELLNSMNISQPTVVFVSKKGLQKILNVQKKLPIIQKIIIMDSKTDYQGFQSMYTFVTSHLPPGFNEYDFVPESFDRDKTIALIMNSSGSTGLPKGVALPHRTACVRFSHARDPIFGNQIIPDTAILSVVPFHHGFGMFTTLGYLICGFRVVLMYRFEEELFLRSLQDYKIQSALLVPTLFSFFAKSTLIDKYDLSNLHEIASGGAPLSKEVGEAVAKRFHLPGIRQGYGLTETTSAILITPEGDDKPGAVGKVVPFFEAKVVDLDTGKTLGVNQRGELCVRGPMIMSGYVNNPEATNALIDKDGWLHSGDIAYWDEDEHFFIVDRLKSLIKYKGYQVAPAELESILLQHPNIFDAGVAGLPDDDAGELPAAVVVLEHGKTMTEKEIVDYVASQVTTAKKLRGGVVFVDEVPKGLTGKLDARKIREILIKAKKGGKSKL

Consider `CN1C(=O)CC[C@@H]1c1cccnc1`, for which the activity change, negative = inhibition is 10.4% (inactive) in test [1] (at 17.2 µM (top of the series)); -5.74% (inactive) in [1] (at 38 µM (top of the series)); 1.15% (inactive) in test [3] (at 17.2 µM (top of the series)); 1.74% (inactive) in [3] (at 38 µM (top of the series)); 0.0072% (inactive) in [7]. Also, the Potency entry in test [2], in test [5], in test [6] and in test [8] was “inactive” each time. The results for the activity, negative = inhibition in [4] (at 17.2 µM (top of the series)) and in test [4] (at 38 µM (top of the series)) were -1.06% (inactive) and 17.2% (inactive), respectively. Besides, the max response came to 5.39% in test [7] (setting [21]) and 2.29% in test [7] (setting [22]).

With `C[C@@]12CCC(=O)C=C1CC[C@@H]1[C@@H]2[C@H](O)C[C@]2(C)[C@@H]1CC[C@]2(O)C(=O)CO`, the activity change, negative = inhibition in test [1] (at 17.2 µM (top of the series)) is 1.82% (inactive); in test [1] (at 38 µM (top of the series)) it was 1.86% (inactive); in test [3] (at 17.2 µM (top of the series)), -9.51% (inactive); in test [3] (at 38 µM (top of the series)) it was -0.823% (inactive); in test [7], -5.23% (inactive). Moreover, the Potency result in [2], in [5], in [6] and in test [8] was “inactive” in each case. The figures for the activity, negative = inhibition in [4] (at 17.2 µM (top of the series)) and in test [4] (at 38 µM (top of the series)) were -0.993% (inactive) and -22.1% (inactive), respectively. The max response is -11.2% in [7] (setting [21]) and -16.6% in [7] (setting [22]).

With `O=C(C1CCCCC1)N1CC(=O)N2CCc3ccccc3[C@@H]2C1`, the activity change, negative = inhibition in test [1] (at 17.2 µM (top of the series)) was 6.31% (inactive); in [1] (at 38 µM (top of the series)), -5.21% (inactive); in test [3] (at 17.2 µM (top of the series)), 3.18% (inactive); in test [3] (at 38 µM (top of the series)), -8.74% (inactive); in test [7] it was 1.99% (inactive). Moreover, the Potency was 12.6 µM (active) and 10 µM (active) in test [2]; > 46 µM (inactive) and > 20.6 µM (inactive) in test [9]; > 46 µM (inactive) and > 20.6 µM (inactive) in [10]. The values for the activity, negative = inhibition in test [4] (at 17.2 µM (top of the series)) and in [4] (at 38 µM (top of the series)) were -1.88% (inactive) and -0.96% (inactive), respectively. Moreover, the Potency result in test [5], in test [6] and in test [8] was “inactive” throughout. Moreover, the max response was 3.5% in test [7] (setting [21]) and 8.95% in [7] (setting [22]). Besides, the result in test [11] and in test [12] was inactive.

On to `O=C(c1ccccc1)c1ccc2n1CC[C@H]2C(=O)O`, for which the activity change, negative = inhibition is -5.93% (inactive) in test [1] (at 17.2 µM (top of the series)); -1.3% (inactive) in test [1] (at 38 µM (top of the series)); -13.5% (inactive) in test [3] (at 17.2 µM (top of the series)); -0.138% (inactive) in test [3] (at 38 µM (top of the series)); 1.19% (inactive) in test [7]. Moreover, the Potency in test [2] is 15.8 µM (active). Also, the activity, negative = inhibition in test [4] (at 17.2 µM (top of the series)) was 0.0746% (inactive); in test [4] (at 38 µM (top of the series)) it was 5.51% (inactive); in [13] (parasite line A), 1.36% (inactive); in test [13] (parasite line B) it was 2.01% (inactive). The Potency entry in [5], in [6], in test [8], in [14], in test [15] and in test [16] was “inactive” throughout. Further, the Potency result in [17], in test [18], in test [19] and in [20] was “inactive” each time. Also, the figures for the max response in test [7] (setting [21]) and in test [7] (setting [22]) were -5.21% and -1.68%, respectively. In [11], the result was inactive.
